Reference: ChEMBL document CHEMBL3988442, “University of Dundee, Small-Polar-MMV Screening Library” (2021)
For some assays here: Potency and affinity values are given separately.

How the values were obtained:
Set-up in all cases: scale not given: direction of the effect not stated beside the values
[1] = molecular target: Protein translocase subunit SecA (Escherichia coli (strain K12)) (UniProt P10408); assay: Assay to Identify E. coli SecA ATPase Inhibitors; assay type: functional; conditions: 30 µM
Chain of Protein translocase subunit SecA (Escherichia coli (strain K12)) (P10408 whole entry): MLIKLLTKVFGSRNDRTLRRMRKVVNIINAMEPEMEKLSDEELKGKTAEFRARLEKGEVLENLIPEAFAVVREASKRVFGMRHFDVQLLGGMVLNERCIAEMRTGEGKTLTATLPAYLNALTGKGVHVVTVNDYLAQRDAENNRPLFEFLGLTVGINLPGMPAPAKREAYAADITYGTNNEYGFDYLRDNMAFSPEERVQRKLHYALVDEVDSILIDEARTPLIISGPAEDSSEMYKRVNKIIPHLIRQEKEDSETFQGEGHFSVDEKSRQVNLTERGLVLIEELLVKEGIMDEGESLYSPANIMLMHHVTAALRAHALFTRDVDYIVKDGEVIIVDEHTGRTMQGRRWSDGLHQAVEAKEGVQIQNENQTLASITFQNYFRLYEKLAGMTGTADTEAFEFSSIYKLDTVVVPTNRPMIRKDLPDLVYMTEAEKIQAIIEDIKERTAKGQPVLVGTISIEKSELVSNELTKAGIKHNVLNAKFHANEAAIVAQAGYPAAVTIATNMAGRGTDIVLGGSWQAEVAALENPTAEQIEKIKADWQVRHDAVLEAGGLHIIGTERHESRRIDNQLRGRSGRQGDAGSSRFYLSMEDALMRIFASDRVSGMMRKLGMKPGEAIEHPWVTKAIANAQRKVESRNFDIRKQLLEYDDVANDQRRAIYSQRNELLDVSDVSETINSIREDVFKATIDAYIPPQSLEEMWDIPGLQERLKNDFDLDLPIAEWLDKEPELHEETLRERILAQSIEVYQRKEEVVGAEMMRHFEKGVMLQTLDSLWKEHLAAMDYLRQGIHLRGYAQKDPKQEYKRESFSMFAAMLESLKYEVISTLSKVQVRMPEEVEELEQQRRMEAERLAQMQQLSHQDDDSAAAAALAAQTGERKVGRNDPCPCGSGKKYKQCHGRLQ

[2] = molecular target: T1, Ubiquitin-activating enzyme e1, putative (Leishmania donovani (strain BPK282A1)) (UniProt E9BSI1); assay: Leishmania donovani Ubiquitin Activating Enzyme (LdE1); assay type: functional; conditions: 30 µM
T1 sequence (whole entry): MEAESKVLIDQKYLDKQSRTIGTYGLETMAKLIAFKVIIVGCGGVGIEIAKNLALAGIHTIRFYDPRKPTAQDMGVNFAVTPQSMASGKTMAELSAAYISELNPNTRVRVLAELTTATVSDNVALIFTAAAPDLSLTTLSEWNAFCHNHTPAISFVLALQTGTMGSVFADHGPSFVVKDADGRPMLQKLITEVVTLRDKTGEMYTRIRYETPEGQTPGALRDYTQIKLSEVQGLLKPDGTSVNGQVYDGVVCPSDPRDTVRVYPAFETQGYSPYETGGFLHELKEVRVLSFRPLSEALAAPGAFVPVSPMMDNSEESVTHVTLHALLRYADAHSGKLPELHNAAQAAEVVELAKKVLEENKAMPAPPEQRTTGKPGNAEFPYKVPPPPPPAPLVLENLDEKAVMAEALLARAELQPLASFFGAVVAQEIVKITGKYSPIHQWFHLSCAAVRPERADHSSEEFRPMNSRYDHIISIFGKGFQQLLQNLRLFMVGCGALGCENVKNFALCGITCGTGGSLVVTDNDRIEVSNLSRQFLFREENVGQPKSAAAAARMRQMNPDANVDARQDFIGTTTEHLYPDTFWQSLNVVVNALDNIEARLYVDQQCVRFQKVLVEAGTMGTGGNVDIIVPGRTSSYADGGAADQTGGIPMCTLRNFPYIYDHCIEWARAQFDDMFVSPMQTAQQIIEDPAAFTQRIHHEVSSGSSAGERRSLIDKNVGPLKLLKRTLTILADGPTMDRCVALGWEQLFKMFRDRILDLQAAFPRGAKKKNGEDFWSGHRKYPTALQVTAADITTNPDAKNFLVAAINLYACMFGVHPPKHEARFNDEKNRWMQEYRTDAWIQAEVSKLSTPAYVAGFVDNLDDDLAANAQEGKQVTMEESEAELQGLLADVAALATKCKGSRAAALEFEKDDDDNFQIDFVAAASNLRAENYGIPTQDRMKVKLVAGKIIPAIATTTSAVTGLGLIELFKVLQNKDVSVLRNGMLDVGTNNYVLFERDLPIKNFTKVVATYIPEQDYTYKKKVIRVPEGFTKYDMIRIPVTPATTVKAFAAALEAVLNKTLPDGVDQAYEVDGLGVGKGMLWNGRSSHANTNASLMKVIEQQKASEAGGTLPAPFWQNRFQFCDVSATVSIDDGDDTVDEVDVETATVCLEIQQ

[3] = molecular target: AMP-activated protein kinase, AMPK (Homo sapiens) (UniProt P54646+O43741+P54619+Q9UGJ0+Q9Y478+Q13131+Q9UGI9); assay: AMP-dependent Kinase enzyme assay. An in vitro enzyme assay that detects ADP turnover that is directly proportional to AMPK activity. This uses naive AMPK that is activated during the assay with MK-8722; assay type: functional; conditions: 30 µM
[4] = molecular target: Sialic acid-binding Ig-like lectin 9 (Homo sapiens) (UniProt Q9Y336); assay: Hs-Siglec9 ALPHAscreen SOP 20170721; conditions: 10 µM
Chain of Sialic acid-binding Ig-like lectin 9 (Homo sapiens) (Q9Y336 whole entry): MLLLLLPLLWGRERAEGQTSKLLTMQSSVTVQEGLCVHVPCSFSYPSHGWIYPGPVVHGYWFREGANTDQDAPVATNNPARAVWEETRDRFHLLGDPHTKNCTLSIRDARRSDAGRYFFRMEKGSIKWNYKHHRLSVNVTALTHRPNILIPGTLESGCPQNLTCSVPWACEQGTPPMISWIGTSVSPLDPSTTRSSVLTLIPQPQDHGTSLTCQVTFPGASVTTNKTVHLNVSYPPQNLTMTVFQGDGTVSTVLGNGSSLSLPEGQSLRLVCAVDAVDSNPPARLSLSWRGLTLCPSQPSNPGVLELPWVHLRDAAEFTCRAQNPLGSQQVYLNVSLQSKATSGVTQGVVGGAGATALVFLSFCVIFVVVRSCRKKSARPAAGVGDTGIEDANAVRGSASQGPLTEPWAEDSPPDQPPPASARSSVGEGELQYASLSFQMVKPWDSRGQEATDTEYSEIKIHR

Trypanosoma cruzi = assay: Trypanosoma cruzi phosphomannomutase and mannose-1-phosphate guanylyltransferase assay; assay type: functional; conditions: 10 µM
[5] = molecular target: T2, Arginase-2, mitochondrial (Homo sapiens) (UniProt P78540); assay: in vitro enzyme assay to detect the production of urea directly proportional to the activity of Arginase II; assay type: functional; conditions: 33.3 µM; further: in the data most compounds retested in dose-response had high values
T2 sequence (whole entry): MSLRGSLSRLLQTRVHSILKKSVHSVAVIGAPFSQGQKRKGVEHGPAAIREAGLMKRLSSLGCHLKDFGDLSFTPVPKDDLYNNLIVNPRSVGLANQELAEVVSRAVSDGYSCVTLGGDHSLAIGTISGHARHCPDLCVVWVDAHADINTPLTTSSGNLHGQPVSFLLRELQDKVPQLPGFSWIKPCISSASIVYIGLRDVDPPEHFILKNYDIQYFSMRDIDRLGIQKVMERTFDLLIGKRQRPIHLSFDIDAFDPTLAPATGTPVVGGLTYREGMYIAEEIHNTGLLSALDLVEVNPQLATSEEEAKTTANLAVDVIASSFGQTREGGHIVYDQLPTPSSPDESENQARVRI

[6] = molecular target: T3, Proteasome subunit beta (Trypanosoma cruzi) (UniProt O96673); assay: Trypanosoma cruzi proteasome chymotrypsin-like activity (TcProtChymo) assay.; further: in the data most compounds retested in dose-response had high values; assay type: functional; conditions: 9.37 µM
T3 sequence (whole entry): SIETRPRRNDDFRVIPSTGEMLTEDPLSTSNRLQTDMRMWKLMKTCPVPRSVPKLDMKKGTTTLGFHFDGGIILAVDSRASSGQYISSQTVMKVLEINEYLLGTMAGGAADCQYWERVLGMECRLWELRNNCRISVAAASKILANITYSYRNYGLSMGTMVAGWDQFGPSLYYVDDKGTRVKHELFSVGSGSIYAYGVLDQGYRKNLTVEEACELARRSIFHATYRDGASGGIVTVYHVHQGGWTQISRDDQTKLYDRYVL

Homo sapiens = organism: Homo sapiens; assay: To identify inhibition of the IFN signalling (Jak-Stat) pathway via expression of an eGFP reporter gene under the control of an IFN-stimulated response element (ISRE) containing MxA promoter.; assay type: functional; conditions: 30 µM
[7] = molecular target: T4, Tyrosyl-tRNA synthetase, putative (Trypanosoma cruzi (strain CL Brener)) (UniProt Q4DSP6); assay: Trypanosoma cruzi tyrosyl tRNA synthetase (TcYRS) _High Tyrosine SOP; assay type: functional; conditions: 30 µM; further: in the data most compounds retested in dose-response had high values
T4 sequence (whole entry): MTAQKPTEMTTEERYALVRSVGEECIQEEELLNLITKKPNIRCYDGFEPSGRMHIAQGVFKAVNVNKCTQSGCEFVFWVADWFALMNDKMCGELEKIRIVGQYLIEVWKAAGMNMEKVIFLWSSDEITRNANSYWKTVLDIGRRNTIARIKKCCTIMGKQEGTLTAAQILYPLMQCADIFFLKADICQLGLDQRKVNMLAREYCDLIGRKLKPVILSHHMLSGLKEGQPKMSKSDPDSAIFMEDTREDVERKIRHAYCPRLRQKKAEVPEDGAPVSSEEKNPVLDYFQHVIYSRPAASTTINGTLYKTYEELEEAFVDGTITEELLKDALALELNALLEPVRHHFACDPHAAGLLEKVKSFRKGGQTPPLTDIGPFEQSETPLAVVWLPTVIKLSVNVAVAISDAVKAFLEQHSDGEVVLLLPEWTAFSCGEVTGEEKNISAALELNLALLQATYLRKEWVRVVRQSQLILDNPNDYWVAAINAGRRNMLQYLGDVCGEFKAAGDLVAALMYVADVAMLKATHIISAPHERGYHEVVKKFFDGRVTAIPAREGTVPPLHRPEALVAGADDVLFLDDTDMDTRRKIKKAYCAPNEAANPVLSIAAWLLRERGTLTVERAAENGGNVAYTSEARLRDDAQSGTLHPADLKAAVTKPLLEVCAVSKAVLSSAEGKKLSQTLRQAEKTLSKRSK

[8] = molecular target: T4, Tyrosyl-tRNA synthetase, putative (Trypanosoma cruzi (strain CL Brener)); assay: Trypanosoma cruzi tyrosyl tRNA synthetase (TcYRS) SOP; assay type: functional; conditions: 30 µM
[9] = molecular target: Chromo domain-containing protein 1 (Saccharomyces cerevisiae (strain ATCC 204508 / S288c) (Baker's yeast)) (UniProt P32657); assay: ScCHD-1 Enzyme Inhibition Assay; assay type: functional; conditions: 30 µM; further: in the data most compounds retested in dose-response had high values
Chain of Chromo domain-containing protein 1 (Saccharomyces cerevisiae (strain ATCC 204508 / S288c) (Baker's yeast)) (P32657 whole entry, the tested form may be a part): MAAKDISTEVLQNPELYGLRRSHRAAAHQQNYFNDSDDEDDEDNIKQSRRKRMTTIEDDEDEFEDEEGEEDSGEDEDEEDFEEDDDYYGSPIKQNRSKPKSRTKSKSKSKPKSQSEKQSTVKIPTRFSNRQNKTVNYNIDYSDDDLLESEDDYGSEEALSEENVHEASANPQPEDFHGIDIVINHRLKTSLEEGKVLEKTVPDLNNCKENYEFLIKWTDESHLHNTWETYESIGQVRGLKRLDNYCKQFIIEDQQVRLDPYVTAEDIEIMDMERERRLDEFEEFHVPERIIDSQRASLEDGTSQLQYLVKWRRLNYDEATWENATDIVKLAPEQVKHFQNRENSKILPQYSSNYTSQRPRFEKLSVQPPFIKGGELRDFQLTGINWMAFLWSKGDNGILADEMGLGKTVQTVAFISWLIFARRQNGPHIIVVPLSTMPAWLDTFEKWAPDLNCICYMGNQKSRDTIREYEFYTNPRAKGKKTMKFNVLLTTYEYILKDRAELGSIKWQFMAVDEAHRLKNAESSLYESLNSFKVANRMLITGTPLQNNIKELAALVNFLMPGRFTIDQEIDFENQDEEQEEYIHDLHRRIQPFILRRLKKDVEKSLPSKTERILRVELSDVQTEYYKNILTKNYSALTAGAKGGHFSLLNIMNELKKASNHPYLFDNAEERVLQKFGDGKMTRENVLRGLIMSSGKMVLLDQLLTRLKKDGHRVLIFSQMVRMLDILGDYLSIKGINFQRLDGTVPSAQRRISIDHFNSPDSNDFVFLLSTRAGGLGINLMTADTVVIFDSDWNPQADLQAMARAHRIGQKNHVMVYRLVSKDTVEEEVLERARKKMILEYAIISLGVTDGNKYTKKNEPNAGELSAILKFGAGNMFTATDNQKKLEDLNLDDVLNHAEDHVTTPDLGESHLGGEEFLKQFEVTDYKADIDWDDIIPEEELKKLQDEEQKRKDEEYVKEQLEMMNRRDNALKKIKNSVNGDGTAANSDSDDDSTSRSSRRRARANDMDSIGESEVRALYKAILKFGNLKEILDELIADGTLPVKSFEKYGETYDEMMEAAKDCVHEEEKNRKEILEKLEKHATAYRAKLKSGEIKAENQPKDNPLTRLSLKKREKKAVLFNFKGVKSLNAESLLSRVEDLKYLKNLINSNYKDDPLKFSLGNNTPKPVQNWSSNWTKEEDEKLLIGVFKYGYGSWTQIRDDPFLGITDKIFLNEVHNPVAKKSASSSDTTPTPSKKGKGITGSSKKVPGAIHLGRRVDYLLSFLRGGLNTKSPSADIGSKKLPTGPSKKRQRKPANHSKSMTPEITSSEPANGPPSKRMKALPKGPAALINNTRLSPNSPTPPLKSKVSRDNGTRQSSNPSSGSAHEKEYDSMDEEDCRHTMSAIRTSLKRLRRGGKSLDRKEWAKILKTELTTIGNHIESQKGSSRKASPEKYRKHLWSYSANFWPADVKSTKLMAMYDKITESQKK

SMILES | Percent Effect [1] [%] | Percent Effect [2] [%] | Percent Effect [3] [%] | Percent Effect [4] [%] | Percent Effect (Trypanosoma cruzi) [%] | Percent Effect [5] [%] | Percent Effect [6] [%] | Percent Effect (Homo sapiens) [%] | Percent Effect [7] [%] | Percent Effect [8] [%] | Percent Effect [9] [%]
Cc1csc(Nc2cc(C3CCCCN3C)nc(C)n2)n1 (configuration not stated) | 1.97 | 8 | 7.4 | -13.6 | -5.71 | 3.5 | 17.5 | 14.7 | 4.25 | 6.41 | -0.0696
Cn1nnc2c1CCN(Cc1nccs1)C2COCc1ccccc1 (configuration not stated) | -2.95 | 2.67 | -19.8 | 5.81 | 1.77 | 5.83 | -8.9 | -0.293 | 7.45 | 8.97 | -0.607
CCn1nc(C)c2ccn(CC(=O)NC3CCCC3)c(=O)c21 | -4.42 | 7.79 | 58 | 0.145 | -4.63 | 0.645 | 5.57 | 20.1 | -1.06 | -6.41 | -2.48
COCCCN(C)Cc1nc2c(cnn2C)c(=O)[nH]1 | -5.54 | 21.1 | -0.426 | -2.13 | 7.75 | 3.96 | 18.4 | -3.84 | 2.46 | 25.9 | -9.74
O=C(NCc1ccco1)[C@@]12CCO[C@@H]1CCN(CCN1CCCC1)C2 | -6.16 | 16 | -5.27 | -2.5 | 5.21 | -51.1 | 18.5 | -5.93 | 6.25 | 22.5 | -12
Cc1cc(C(=O)N2CCC(c3nccn3CCCN(C)C)CC2)no1 | 1.38 | 11 | -2.51 | 3.99 | 2.74 | 10.9 | 20.8 | 21.1 | 6.45 | 17.5 | -13.1
CCc1noc(CNc2cc(F)ccc2OCC2CCCO2)n1 (configuration not stated) | -0.224 | -2.7 | -4.16 | 1.82 | -4.83 | -0.476 | 11.9 | 2.67 | -0.529 | 0 | -1.43
Cc1nn(C)c2c(NCCCn3cccn3)ncnc12 | -1.47 | 9.33 | 2.34 | -1.8 | 3.34 | -3.35 | 21.6 | -12.4 | 2.12 | 15.4 | -7.78
CC(C)N1CCC(CNCc2c[nH]nc2C(C)(C)C)C1 (configuration not stated) | -2.43 | 29.7 | -3.65 | -3.23 | 5.19 | -14.4 | 17.1 | 22 | 9.36 | 23.5 | -10.6
CCCN1CCN(C(=O)c2cnccn2)[C@H]2CS(=O)(=O)C[C@H]21 | -2.77 | 2.7 | -5.74 | 30.7 | 3.86 | 2.38 | 2.93 | 6.26 | 4.76 | 12.2 | -5.99
COC(=O)C1CCN(c2cncc(-n3nc(C)cc3C)n2)CC1 | -4 | 0 | 4.1 | 5.66 | -7.03 | 4.17 | 15.6 | 12.6 | 3.96 | 3.66 | -8.43
CN(Cc1ccsc1)C(=O)c1cccc(NS(C)(=O)=O)c1 | -5.08 | 20.8 | -4.59 | 10.4 | 4.12 | -6.41 | 3.72 | 14.4 | 8.74 | 24.4 | -8.96
Cc1cc(C)cc(-c2cccc(CC3(C(=O)O)CCOCC3)c2)c1 | -0.147 | 4.05 | 37.7 | 5.76 | -8.1 | -9.05 | 15.1 | 31.5 | -26.9 | -45.5 | -6.99
Cc1cc(C)n(-c2cc(N3CCN(C(=O)C(C)(C)C)CC3)nc(C)n2)n1 | -2.73 | 5.33 | -1.22 | 6.39 | 2.04 | 14.1 | 3.31 | 26.8 | 0.546 | 3.7 | -5.38
CCOC1CCN(C(=O)c2cnn(-c3ccccc3Cl)c2)CC1 | -4.12 | 8.11 | -9.38 | 9.51 | 0.283 | 0.802 | 2.34 | 4.91 | 6.4 | 16.1 | -0.798
CS(=O)(=O)N1CC[C@H]2C[C@@H](C(=O)N3CCOCC3)O[C@@H]2C1 | -3.64 | -8 | 8.84 | 4.61 | -1.54 | -53.2 | 2.73 | -12.5 | -2.08 | -7.5 | 1.18
Cc1cccc(CS(=O)(=O)NCC(O)Cc2ccccc2)c1 (configuration not stated) | -3.31 | 5.48 | -2.41 | 8.56 | 3.33 | 10.4 | 11.2 | 7.9 | 5.38 | 12.5 | -5.28
CN(C)C(CNC(=O)c1cccc(-n2cnnn2)c1)c1ccccc1Cl (configuration not stated) | -1.38 | 2.74 | 2.54 | -4.62 | -7.64 | 3.64 | 10.8 | 10.5 | 3.23 | 10 | -3.4
Cc1cc(C)n(-c2cncc(N3CCN(C(=O)C(C)(C)C)CC3)n2)n1 | -5.22 | 5.41 | 10.4 | -2.19 | -3.71 | -0.833 | 13.3 | 10.5 | 3.96 | 1.22 | -3.42
CCS(=O)(=O)N1Cc2nccn2CC(COc2cccnc2)C1 (configuration not stated) | -5.39 | 10.7 | -4.67 | 3.69 | 3.48 | -35.7 | 15.4 | 3.42 | 7.29 | 12.5 | -8.7
Cc1nnc(N2CCC(CNC(=O)OC(C)(C)C)CC2)c(C#N)c1C | -4.74 | 7.79 | -1.74 | -8.54 | 1.47 | -0.21 | 7.2 | 26.6 | 2.86 | 11.8 | -16.5
CN(Cc1ccccc1Br)C(=O)Cn1nc(-c2ccc(F)cc2)oc1=O | 2.65 | -5.26 | 0.817 | -11.8 | -6.33 | 10.7 | 10.8 | 10 | -24.5 | -28.6 | -1.2
